Bioassay records deposited in PubChem by several laboratories.
The list is not random: actives were taken first. Their share in the collection is about 4.5%.
697 NFkB inh – inhibitors of the PMA/ionomycin-induced NF-kB reporter in 697 B cells. inhibition, % at 4 µM. 330,000 tested, 0.33% active. AID 435022. 697 B-cell NF-kB luciferase reporter, 16 h; in the data active means inhibition above about 35%
Jurkat NFkB inh – inhibitors of the PMA/ionomycin-induced NF-kB reporter in Jurkat cells | PMA/ionomycin-induced NF-kB luciferase reporter, luminescence | inhibition, % at 4 µM | 330,000 tested, 0.53% active; in the data active means inhibition above about 50%
Beta cell apopt – blocks beta cell apoptosis; INS-1E cytokine-induced death, ATP luminescence, 48 h; percent of positive-control rescue, neutral wells zero; protection from apoptosis, % (concentration not given with the values); 300,000 tested, 0.8% active;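 active means Every replicate reaches about 75%, or at least half do and their mean reaches it too, limit read from the data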;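 further: 0% = cytokine-treated negative control wells and 100% = positive control rescue; higher means more ATP so stronger rescue from cytokine killing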
CSC inhib – cancer stem cell inhibition; cancer stem cell-like cells viability, luminescence; inhibition, % at 7.5 µM; 300,000 tested, 1.1% active; AID 2717; in the data active means inhibition above about 75%; tested in HMLE shEcad cells
Mdm2 MdmX PPI – inhibitors of human Mdm2/MdmX interaction | 330,000 tested, 3% active | inhibition, % at 8 µM | SaOS-2 split-luciferase Mdm2/MdmX complementation, luminescence;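 active means inhibition of at least 50% at 8 µM in the primary screen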
Target sequence (O15151 whole entry, looked up): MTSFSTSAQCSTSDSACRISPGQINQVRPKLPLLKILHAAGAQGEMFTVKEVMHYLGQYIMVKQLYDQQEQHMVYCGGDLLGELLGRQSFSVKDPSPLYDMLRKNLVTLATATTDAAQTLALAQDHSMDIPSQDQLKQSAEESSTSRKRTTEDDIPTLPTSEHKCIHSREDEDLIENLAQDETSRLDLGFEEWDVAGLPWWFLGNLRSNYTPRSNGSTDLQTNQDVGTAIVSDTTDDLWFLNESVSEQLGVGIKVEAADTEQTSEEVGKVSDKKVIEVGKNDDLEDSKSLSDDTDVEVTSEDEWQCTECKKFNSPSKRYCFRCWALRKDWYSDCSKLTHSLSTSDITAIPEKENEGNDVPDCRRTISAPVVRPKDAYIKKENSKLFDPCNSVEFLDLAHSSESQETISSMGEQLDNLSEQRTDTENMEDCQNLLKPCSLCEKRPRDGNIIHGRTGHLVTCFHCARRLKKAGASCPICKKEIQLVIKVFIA
Target sequence (Q00987 whole entry, looked up): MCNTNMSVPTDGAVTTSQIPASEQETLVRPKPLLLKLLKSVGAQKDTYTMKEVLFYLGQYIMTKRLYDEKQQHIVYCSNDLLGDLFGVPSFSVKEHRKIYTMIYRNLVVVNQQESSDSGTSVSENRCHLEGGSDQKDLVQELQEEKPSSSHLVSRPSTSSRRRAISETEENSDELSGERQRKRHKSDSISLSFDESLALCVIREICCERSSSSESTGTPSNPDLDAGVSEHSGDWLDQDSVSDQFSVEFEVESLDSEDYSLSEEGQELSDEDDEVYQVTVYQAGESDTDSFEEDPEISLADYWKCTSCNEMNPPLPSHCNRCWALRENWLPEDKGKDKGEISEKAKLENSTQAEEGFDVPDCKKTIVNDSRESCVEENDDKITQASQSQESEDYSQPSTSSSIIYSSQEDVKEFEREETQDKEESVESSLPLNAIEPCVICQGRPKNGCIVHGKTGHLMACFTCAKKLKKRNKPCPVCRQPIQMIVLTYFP
Gli-Sufu block – antagonists of Gli-Sufu signaling; Sufu-KO-LIGHT fibroblasts, Gli luciferase reporter luminescence; 340,000 tested, 0.74% active; inhibition, % at 5 µM;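 active means inhibition above about 55%, limit read from the data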;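 further: 0% = DMSO-treated cells and 100% = wells with medium but no cells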
Gli-Sufu confirm – confirmation of Gli-SUFU pathway antagonists; shares compounds with Gli-Sufu block; Sufu-KO-LIGHT cells, Gli luciferase reporter, luminescence; inhibition, % at 5 µM; 2,500 tested, 40% active;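 active means mean inhibition at 5 µM reaching about 45%, limit read from the data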;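 further: plate controls were DMSO-treated cells for no effect and wells lacking cells for full effect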
Gli cytotox – cytotoxic in Gli-SUFU antagonist counter-screen. shares compounds with Gli-Sufu block. Sufu-KO-LIGHT cells cytotoxicity, ATP luminescence. cytotoxicity, % at 5 µM. 2,500 tested, 32% active. AID 651994;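 active means mean cytotoxicity at 5 µM above about 25%, limit read from the data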;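 further: cells exposed to compound overnight for roughly 16 to 18 hours; plate controls were DMSO wells with cells for no effect and medium without cells for full effect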
Wnt3a counter – inhibits Wnt3a reporter, counter-screen for Gli-SUFU antagonists | 2,500 tested, 20% active | inhibition, % at 6.25 µM | AID 651995 | shares compounds with Gli-Sufu block | Wnt-LIGHT cells, Wnt3a-driven luciferase reporter, luminescence;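 active means mean inhibition above about 25%, limit read from the data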
The depositor's hits bear a star; nt = no result given.

SMILES	697 NFkB inh	Jurkat NFkB inh	Beta cell apopt	CSC inhib	Mdm2 MdmX PPI	Gli-Sufu block	Gli-Sufu confirm	Gli cytotox	Wnt3a counter
COC(=O)c1ccc(NC(=O)c2cc(-c3ccncc3)nc3ccccc23)cc1	13.5	-1.2	0.3	nt	32.7	-1.1	nt	nt	nt
O=S(=O)(c1ccc(-c2ccccc2)cc1)N1CCCCC1	-11.1	13.0	-2.9	-4.3	37.2	-2.9	nt	nt	nt
CCn1c(=O)c2cc(C(=O)NCC(OC)OC)sc2c2ccccc21	22.3	-4.7	3.1	6.4	36.6	50.2	28.8	2.3	2.8
COc1ccc(CCN(C)C(=O)c2cc(S(=O)(=O)N3CCCCC3)ccc2Cl)cc1OC	-19.0	17.6	4.2	-2.5	-5.9	2.2	nt	nt	nt
O=[N+]([O-])c1ccc(N/N=C/c2sc(N3CCOCC3)nc2-c2ccccc2)c(S(=O)(=O)Nc2ccccc2Cl)c1	nt	nt	nt	nt	nt	69.1*	81.2*	12.3	60.4*
O=C(CSc1ccc([N+](=O)[O-])cn1)Nc1cc(C(F)(F)F)ccc1N1CCOCC1	-17.5	2.2	-2.8	0.8	34.9	16.2	nt	nt	nt
Cc1nn(C)cc1CN1CCCC(C(=O)c2ccc(-c3ccccc3)cc2)C1 (stereo not given)	0.1	11.5	9.7	17.4	17.2	53.5	25.0	21.6	-58.6
COC(=O)/C(=N\Nc1ccc(Cl)cc1)Sc1nnc(-c2ccc(OC)cc2)n1C	5.8	-0.1	-3.0	-13.2	5.2	80.3*	15.2	23.8	-15.8
NS(=O)(=O)c1ccc(CCNCc2cc(Cl)ccc2OCc2ccccc2)cc1	-27.5	14.7	42.0	-4.9	29.1	55.6*	23.5	-5.7	-16.6
CCCC(=O)Nc1cc(C)c(NC(=O)c2ccccn2)cn1	9.3	2.5	-2.0	-14.1	14.1	59.5*	6.1	4.9	-50.8
COCC1CCCCC1OS(N)(=O)=O (stereo not given)	16.0	11.5	-3.9	-6.2	33.3	-0.3	nt	nt	nt
CCC(C)(C)NC(=O)C(c1ccccc1Cl)N(C(=O)CCC(=O)Nc1cc(C)on1)c1ccc(NC(C)=O)cc1 (stereo not given)	4.7	-17.3	-9.2	6.1	14.5	54.1	9.8	28.3*	-19.1
CCOC(=O)N1CCN(c2cc(=O)n(-c3ccccc3Cl)c(=O)[nH]2)CC1	12.1	-5.0	-3.3	-0.6	19.6	53.8	16.2	22.9	2.0
Cc1cc(C=C2C(=O)c3ccccc3C2=O)c(C)n1-c1ccc(C(=O)O)cc1	-3.6	-1.9	-3.5	4.4	5.3	6.8	nt	nt	nt
CC(=O)NC(Cc1ccccc1C)C(=O)NC1CCN(C(=O)NCc2ccccc2)CC1 (stereo not given)	17.6	10.0	nt	nt	24.6	58.4*	21.8	1.8	-1.8
CCOc1ccccc1OCC(=O)Nc1nnc(C)s1	-8.3	-12.9	3.4	14.8	-25.9	94.5*	21.4	-7.4	8.6
CCOc1cccc(C(=O)Nc2ccc3c(c2)OCCO3)c1	-167.6	-145.9	-0.4	9.0	-94.7	-93.3	nt	nt	nt
CCOc1ccc(NC(=S)N2CCN(S(C)(=O)=O)CC2)cc1	-2.5	8.7	-6.1	-11.7	29.6	1.8	nt	nt	nt
COc1ccc(Cl)cc1C(=O)NNC(=O)c1ccc(F)c(S(=O)(=O)N2CCOCC2)c1	4.8	11.0	2.1	-8.8	25.4	5.9	nt	nt	nt
Clc1ccc2nc(-c3cccc(SC4CCCCC4)c3)c(NCc3ccccc3)n2c1	-9.5	4.5	30.5	56.3	12.2	-17.4	nt	nt	nt
O=C(Nc1nnc(Cc2ccccc2F)s1)Nc1ccccc1F	-15.5	-38.5	7.1	57.8	12.5	-26.4	nt	nt	nt
CCCn1c(N)c(C(=O)CSc2nnc(-c3ccoc3C)n2C)c(=O)n(C)c1=O	-4.5	-16.5	-0.5	nt	12.2	76.0*	12.2	22.5	-24.9
CC1CCCCC1NS(=O)(=O)c1ccc(S(=O)(=O)NCc2ccncc2)cc1 (stereo not given)	23.5	47.7	77.2*	nt	-2.1	67.1*	58.9*	24.4	19.9
